Laboratory results reported in PubChem BioAssay (EPA / NIEHS).
Calls of active or inactive are those of the source. Rule for the calls: active = hit-call score of the fitted dose curve at least 0.9, where 1 is the maximum; inactive = score below 0.9.

Assays:
[1] = ATG_CRE_CIS: Attagene CIS-FACTORIAL HepG2 Assay for human cAMP Responsive Element (CRE) binding protein 3 (AID 2282926); conditions: HepG2 CRE cis-reporter, Attagene multiplexed mRNA; actives raise or lower the signal
Outline: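 Human liver HepG2, transient MRTU transfection, 24 h compound exposure. Total RNA → oligo(dT) RT → PCR → 6-FAM primer extension → HpaI cut → CE. Activity called both directions vs DMSO.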

[2] = target: CCAAT/enhancer-binding protein beta (Homo sapiens) (UniProt P17676); assay: ATG_C_EBP_CIS: Attagene CIS-FACTORIAL HepG2 Assay for human CCAAT/Enhancer Binding Protein (C/EBP) beta (AID 2282927); conditions: HepG2 Attagene cis-factorial transcription factor reporter; actives raise or lower the signal
Sequence of CCAAT/enhancer-binding protein beta (Homo sapiens) (P17676 whole entry, looked up, the tested form may be a part): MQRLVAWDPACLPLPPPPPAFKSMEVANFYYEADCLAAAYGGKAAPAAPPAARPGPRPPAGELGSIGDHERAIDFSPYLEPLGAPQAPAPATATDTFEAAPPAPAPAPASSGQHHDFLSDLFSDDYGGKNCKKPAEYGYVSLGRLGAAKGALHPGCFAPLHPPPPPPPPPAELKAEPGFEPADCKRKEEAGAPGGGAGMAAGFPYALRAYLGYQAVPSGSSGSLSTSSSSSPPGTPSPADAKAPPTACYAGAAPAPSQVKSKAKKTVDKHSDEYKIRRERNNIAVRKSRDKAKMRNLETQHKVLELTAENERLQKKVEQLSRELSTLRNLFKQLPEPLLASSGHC
Outline: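 Chemical-treated HepG2 cells (24 h) bearing cis-regulated reporter constructs were processed for total RNA, then reverse transcription, PCR amplification, fluorescent primer extension and fragment analysis; gain- and loss-of-signal were fitted against DMSO.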

[3] = ATG_CMV_CIS: Attagene CIS-FACTORIAL HepG2 Assay for human CMV (Internal Marker) (AID 2282928); conditions: HepG2 CMV promoter reporter, transcription factor profiling; actives raise or lower the signal;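 note: endpoint acts as a background internal control marker rather than a target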
Outline: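 HepG2 cells transiently transfected with multiple cis-regulated reporter units; 24 h compound exposure. Reporter mRNA quantified by RT-PCR, 6-FAM primer-extension labeling, HpaI digestion and capillary electrophoresis; bidirectional fitting against DMSO baseline.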

[4] = ATG_DR4_LXR_CIS: Attagene CIS-FACTORIAL HepG2 Assay for human Liver X Receptor (LXR), DR4 submotif (AID 2282929); conditions: HepG2 Attagene DR4 cis-reporter, mRNA transcription; actives raise or lower the signal
Outline: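 Measures endogenous transcription factor activity via a DR4-driven reporter transcript in human HepG2 cells. Compounds incubated 24 h; mRNA quantified by RT-PCR and capillary electrophoresis, analysed as gain or loss of signal versus DMSO.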

[5] = target: Aryl hydrocarbon receptor (Homo sapiens) (UniProt P35869); assay: ATG_Ahr_CIS: Attagene CIS-FACTORIAL HepG2 Assay for human Aryl Hydrocarbon Receptor (Ahr) (AID 2282930); conditions: HepG2 AhR cis-factorial reporter transcription; actives raise or lower the signal
Sequence of Aryl hydrocarbon receptor (Homo sapiens) (P35869 whole entry, looked up): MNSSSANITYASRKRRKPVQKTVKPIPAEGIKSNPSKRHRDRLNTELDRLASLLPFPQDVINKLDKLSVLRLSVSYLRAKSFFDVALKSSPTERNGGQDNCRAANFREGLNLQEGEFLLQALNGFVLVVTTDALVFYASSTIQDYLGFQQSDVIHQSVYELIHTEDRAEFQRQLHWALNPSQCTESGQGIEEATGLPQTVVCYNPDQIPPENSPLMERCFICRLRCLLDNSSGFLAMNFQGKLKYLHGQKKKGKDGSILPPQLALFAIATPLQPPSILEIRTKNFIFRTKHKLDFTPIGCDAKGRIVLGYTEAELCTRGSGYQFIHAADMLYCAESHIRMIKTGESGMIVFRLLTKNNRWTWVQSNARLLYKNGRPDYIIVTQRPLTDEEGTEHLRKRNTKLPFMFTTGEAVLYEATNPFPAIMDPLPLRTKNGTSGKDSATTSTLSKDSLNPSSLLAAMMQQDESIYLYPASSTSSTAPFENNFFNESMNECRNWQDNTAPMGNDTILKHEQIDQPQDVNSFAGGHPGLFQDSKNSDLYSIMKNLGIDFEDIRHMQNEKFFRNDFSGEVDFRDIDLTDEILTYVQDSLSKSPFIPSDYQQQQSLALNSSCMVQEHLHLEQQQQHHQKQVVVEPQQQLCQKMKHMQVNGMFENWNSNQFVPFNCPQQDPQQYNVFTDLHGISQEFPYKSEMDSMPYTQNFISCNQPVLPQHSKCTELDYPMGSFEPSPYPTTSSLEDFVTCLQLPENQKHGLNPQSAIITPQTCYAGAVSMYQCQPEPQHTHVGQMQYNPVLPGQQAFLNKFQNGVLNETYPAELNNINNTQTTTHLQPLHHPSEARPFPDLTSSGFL
Outline: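 Following 24 h of chemical dosing, transfected HepG2 liver cells with cis-driven reporter units were lysed for RNA; reporter mRNA was quantified via RT-PCR and capillary electrophoresis, and responses fitted bidirectionally from DMSO.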

[6] = ATG_AP_1_CIS: Attagene CIS-FACTORIAL HepG2 Assay for human Activator Protein 1 (AP-1) (AID 2282931); conditions: HepG2 Attagene cis-factorial AP-1 reporter mRNA; actives raise or lower the signal
Outline: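 Bidirectional concentration-response fitting against DMSO controls. Underlying signal: reporter mRNA from cis-promoter constructs in transiently transfected HepG2, measured after 24 h by RT-PCR and capillary electrophoresis.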

[7] = ATG_AP_2_CIS: Attagene CIS-FACTORIAL HepG2 Assay for human Activator Protein 2 (AP-2) (AID 2282932); conditions: HepG2 AP-2 cis-reporter, Attagene transcription factor profiling; actives raise or lower the signal
Outline: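 Bidirectional curve fitting against DMSO was applied to reporter mRNA signals from HepG2 cells 24 h after dosing. Cis-promoter reporter units, transiently transfected, were read by RT-PCR plus capillary electrophoresis.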

[8] = ATG_BRE_CIS: Attagene CIS-FACTORIAL HepG2 Assay for human Bone Morphogenetic Protein (BMP) Response Element (BRE) (AID 2282933); conditions: HepG2 BMP response element reporter, Attagene transcription factor profiling; actives raise or lower the signal
Outline: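 HepG2 cells transiently transfected with CIS reporter units (endogenous TF activity, BMP response element), dosed 24 h. Reporter mRNA quantified by RT-PCR, fluorescent labelling and capillary electrophoresis; bidirectional fit vs DMSO baseline.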

[9] = target: Retinoic acid receptor alpha (Homo sapiens) (UniProt P10276); assay: ATG_DR5_RAR_CIS: Attagene CIS-FACTORIAL HepG2 Assay for human Retinoic Acid Receptor Alpha (RARE), DR5 submotif (AID 2282934); conditions: HepG2 Attagene cis-factorial RARE DR5 reporter, mRNA; actives raise or lower the signal
Sequence of Retinoic acid receptor alpha (Homo sapiens) (P10276 whole entry, looked up): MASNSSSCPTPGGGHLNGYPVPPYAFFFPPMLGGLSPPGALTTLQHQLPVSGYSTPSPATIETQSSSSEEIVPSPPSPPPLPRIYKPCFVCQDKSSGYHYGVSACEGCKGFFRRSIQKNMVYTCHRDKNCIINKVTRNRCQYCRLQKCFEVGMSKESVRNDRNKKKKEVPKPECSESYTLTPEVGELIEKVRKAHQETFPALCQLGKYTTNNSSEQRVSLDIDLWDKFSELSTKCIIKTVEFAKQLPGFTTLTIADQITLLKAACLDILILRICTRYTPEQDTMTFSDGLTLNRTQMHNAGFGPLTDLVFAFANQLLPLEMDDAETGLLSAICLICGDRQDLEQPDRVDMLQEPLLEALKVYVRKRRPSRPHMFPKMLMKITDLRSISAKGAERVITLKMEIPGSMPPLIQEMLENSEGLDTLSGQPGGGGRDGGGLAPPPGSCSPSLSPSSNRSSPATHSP
Outline: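 Transfected HepG2 reporter cells are exposed to chemicals for 24 h. Then RNA is extracted and the DR5 element reporter transcript is measured by RT-PCR and capillary electrophoresis, with bidirectional curve fitting relative to DMSO.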

[10] = target: Transcription factor E2F1 (Homo sapiens) (UniProt Q01094); assay: ATG_E2F_CIS: Attagene CIS-FACTORIAL HepG2 Assay for human E2F Transcription Factor 1 (AID 2282935); conditions: HepG2 Attagene cis-reporter, E2F reporter RNA transcripts; actives raise or lower the signal
Sequence of Transcription factor E2F1 (Homo sapiens) (Q01094 whole entry, looked up): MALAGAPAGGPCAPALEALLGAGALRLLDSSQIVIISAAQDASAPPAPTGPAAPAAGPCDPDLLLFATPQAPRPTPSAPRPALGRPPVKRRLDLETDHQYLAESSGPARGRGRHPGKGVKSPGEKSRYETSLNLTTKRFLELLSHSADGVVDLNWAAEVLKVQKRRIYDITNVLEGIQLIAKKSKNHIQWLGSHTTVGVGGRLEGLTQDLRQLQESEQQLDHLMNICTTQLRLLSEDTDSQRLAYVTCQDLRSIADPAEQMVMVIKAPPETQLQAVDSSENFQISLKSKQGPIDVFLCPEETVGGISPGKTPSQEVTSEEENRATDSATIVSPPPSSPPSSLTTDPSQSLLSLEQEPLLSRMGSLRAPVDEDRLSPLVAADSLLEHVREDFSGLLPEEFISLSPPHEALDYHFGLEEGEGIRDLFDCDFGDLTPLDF
Outline: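 Multiplexed cis-reporter assay: HepG2, transient transfection, 24 h dosing, mRNA quantitation by labeled RT-PCR and CE.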

[11] = ATG_E_Box_CIS: Attagene CIS-FACTORIAL HepG2 Assay for human Enhancer Box (E-box) (AID 2282936); conditions: HepG2 E-box cis-reporter transcription, actives raise or lower the signal
Outline: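 Multiplexed CIS reporter system in transiently transfected HepG2 cells measures native transcription factor activity. Reporter RNA after 24 h exposure is profiled by RT-PCR-capillary electrophoresis.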

[12] = ATG_M_61_CIS: Attagene CIS-FACTORIAL HepG2 Assay for M61 Transcription Factor (Internal Marker) (AID 2282937); conditions: HepG2 Attagene CIS-FACTORIAL M61 internal marker reporter; actives raise or lower the signal
Outline: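 Fluorescence from labelled cDNA fragments, separated by capillary electrophoresis, quantifies reporter induction. HepG2 cells bearing transiently transfected cis-promoter MRTUs were incubated with test chemical for 24 h; DMSO defined baseline for gain/loss fitting.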

[13] = ATG_EGR_CIS: Attagene CIS-FACTORIAL HepG2 Assay for human Early Growth Response 1 (EGR1) (AID 2282938); conditions: HepG2 Attagene CIS-FACTORIAL EGR reporter mRNA; actives raise or lower the signal
Outline: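 Cell-based multiplex transcription assay: HepG2 carrying transfected cis-element reporter units, 24 h chemical treatment. Fluorescence from capillary electrophoresis of RT-PCR products gives mRNA levels; fitting is bidirectional relative to DMSO.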

[14] = ATG_M_19_CIS: Attagene CIS-FACTORIAL HepG2 Assay for M19 Transcription Factor (Internal Marker) (AID 2282939); conditions: HepG2 Attagene CIS-FACTORIAL M19 internal marker reporter; actives raise or lower the signal
Outline: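 HepG2 cells transiently transfected with cis-regulated multiplexed reporter units, dosed 24 h. Reporter mRNA quantified by RT-PCR and capillary electrophoresis; internal background marker fitted bidirectionally versus DMSO.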

[15] = ATG_ERE_CIS: Attagene CIS-FACTORIAL HepG2 Assay for Estrogen Response Element (ERE) (AID 2282940); conditions: HepG2 ERE cis-reporter, Attagene RNA transcript; actives raise or lower the signal
Outline: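 HepG2 cells transiently transfected with multiplexed cis-element reporter units, measuring endogenous transcription factor activity; ERE reporter mRNA quantified after 24 h exposure by RT-PCR, fluorescent labelling, HpaI digestion and capillary electrophoresis. Bidirectional change versus DMSO.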

[16] = ATG_Ets_CIS: Attagene CIS-FACTORIAL HepG2 Assay for human Erythroblast Transformation Specific (ETS) (AID 2282941); conditions: HepG2 ETS cis-reporter transcription, actives raise or lower the signal
Outline: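 HepG2 cells transiently transfected with cis-promoter reporter transcription units were dosed for 24 h; reporter mRNA was measured by RT-PCR, 6-FAM primer extension, HpaI digestion and capillary electrophoresis, with bidirectional fitting against DMSO baseline.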

[17] = target: Hepatocyte nuclear factor 3-beta (Homo sapiens) (UniProt Q9Y261); assay: ATG_FoxA2_CIS: Attagene CIS-FACTORIAL HepG2 Assay for human Forkhead box A2 (FOXA2) (AID 2282942); conditions: HepG2 cis-reporter transcription factor activity, 24 h; actives raise or lower the signal
Sequence of Hepatocyte nuclear factor 3-beta (Homo sapiens) (Q9Y261 whole entry, looked up): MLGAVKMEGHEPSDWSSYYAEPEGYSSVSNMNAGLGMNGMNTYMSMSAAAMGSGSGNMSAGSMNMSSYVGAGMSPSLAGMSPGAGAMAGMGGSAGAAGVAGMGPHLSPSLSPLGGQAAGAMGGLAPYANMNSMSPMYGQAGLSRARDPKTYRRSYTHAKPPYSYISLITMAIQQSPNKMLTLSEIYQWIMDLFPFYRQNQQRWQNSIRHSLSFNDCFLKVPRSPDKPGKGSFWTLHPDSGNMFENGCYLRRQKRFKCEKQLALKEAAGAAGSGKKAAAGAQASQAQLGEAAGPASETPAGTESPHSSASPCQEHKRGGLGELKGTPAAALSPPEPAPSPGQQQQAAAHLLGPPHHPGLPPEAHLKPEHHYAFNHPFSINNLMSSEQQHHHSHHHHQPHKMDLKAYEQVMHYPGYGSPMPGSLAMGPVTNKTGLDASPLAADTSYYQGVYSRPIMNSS
Outline: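 In transiently transfected human HepG2 cells, promoter-driven reporter mRNA levels after 24 h chemical exposure are determined via RT-PCR with capillary electrophoresis. DMSO serves as baseline for bidirectional fitting.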

[18] = ATG_FoxO_CIS: Attagene CIS-FACTORIAL HepG2 Assay for human Forkhead box O (FoxO) (AID 2282943); conditions: HepG2 Attagene cis-reporter, FoxO element, mRNA; actives raise or lower the signal
Outline: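 24 h chemical exposure, HepG2 with transient cis-MRTU transfection. RNA extraction, oligo(dT) RT, reporter-specific PCR, primer-extension labelling, HpaI digestion, CE fragment analysis; bidirectional fit, DMSO baseline.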

[19] = ATG_GATA_CIS: Attagene CIS-FACTORIAL HepG2 Assay for human GATA Binding Protein (AID 2282944); conditions: HepG2 GATA cis-element reporter, Attagene multiplex mRNA; actives raise or lower the signal
Outline: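 HepG2 cells transiently transfected with multiplexed cis-element reporter units measure endogenous GATA activity; after 24 h compound exposure, reporter mRNA quantified by RT-PCR and capillary electrophoresis. Changes fitted in both directions vs DMSO.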

[20] = ATG_GLI_CIS: Attagene CIS-FACTORIAL HepG2 Assay for human Zinc Finger Protein GLI1 (AID 2282945); conditions: HepG2, Attagene cis-factorial reporter mRNA, GLI element; actives raise or lower the signal
Outline: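 HepG2 cells transiently transfected with cis-promoter multiplexed reporter units report endogenous transcription factor activity. After 24 h chemical exposure, reporter mRNA was quantified by RT-PCR, 6-FAM labelling, HpaI digestion and capillary electrophoresis, with bidirectional fitting against DMSO.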

Measured: AC50

COC(F)(F)C(F)(C(F)(F)F)C(F)(F)F
inactive: all assays above

OC1CCCC1
not listed: [20]
inactive: all other assays above

C=CC(C)(CCC=C(C)C)OC(=O)C(C)C (centres undefined)
active: [3] 141 µM | [6] 146 µM | [15] 32.1 µM
not listed: [20]
inactive: all other assays above

CC(C)C(=O)C(C)C
active: [1] 36.9 µM | [6] 66.5 µM | [13] 59.4 µM | [18] 65.6 µM
inactive: all other assays above

CCN(Cc1cccc(S(=O)(=O)O)c1)c1ccc(C(=C2C=CC(=[N+](CC)Cc3cccc(S(=O)(=O)[O-])c3)C=C2)c2ccccc2)cc1
active: [5] 51.2 µM
inactive: all other assays above

O=c1[nH]nc(-c2ccc([N+](=O)[O-])o2)o1
active: [6] 87.6 µM
not listed: [19] | [20]
inactive: all other assays above

CN(C)CCCN(C)C
inactive: all assays above

C(=CC=Nc1ccccc1)C=CNc1ccccc1
active: [5] 10.1 µM | [6] 100 µM
not listed: [20]
inactive: all other assays above

CCCCCCCC(C)=O
inactive: all assays above

CC(C)(C)c1ccc(-c2ccc(C(C)(C)C)cc2)cc1
active: [3] 51.8 µM
inactive: all other assays above

NC(=O)C1CO1 (centres undefined)
inactive: all assays above

Cc1cc(C)c(C)c(O)c1
not listed: [20]
inactive: all other assays above

CCOC(F)(F)C(F)(F)C(F)(F)C(F)(F)F
inactive: all assays above

OCCNCc1ccccc1
inactive: all assays above
